Measurements published in the supplement of paper PMC4466140.

B1: unnamed (peptide)
chain: PPPPPPPPPPLPQSL
B2: unnamed (peptide)
chain: PSPSSSPPPIPKTAN
B3: unnamed (peptide)
chain: YLTRPLPSTPNEDSR

These binders were tested against AgAbp1 (assay: SPOT peptide array binding signal intensity (averaged, normalized) (arbitrary units (background-subtracted, floor 0; scale differs between SH3 domains)); higher = stronger binding of the SH3 domain to the peptide).
Method in brief: (§1)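 SH3 domains from four yeast species were expressed as GST fusions in E. coli BL21(DE3) and purified on glutathione Sepharose. Each was incubated at 10 μg/ml overnight at 4°C in TBS-based blocking buffer on cellulose membranes bearing synthetic 15-mer peptides, in which serines replaced cysteines. Bound protein was detected with anti-GST antibody, an HRP anti-mouse secondary and luminol, then imaged and quantified with Genespotter. The binding signal is the normalized, background-subtracted spot intensity averaged over replicates, in arbitrary units that are not the same from one domain to another.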

Binder | SPOT peptide array binding signal intensity
B1 | 6.5
B2 | 6.5

The binders below were run against AgBbc1 in the same assay as above.
Method in brief: as §1

Binder | SPOT peptide array binding signal intensity
B1 | ≤ 0
B2 | 2.5

These binders were tested against AgBem1-D1 in the same assay as above.
Method in brief: as §1

Binder | SPOT peptide array binding signal intensity
B1 | ≤ 0
B2 | 5

These binders were tested against AgBzz1-D1 in the same assay as above.
Method in brief: as §1

Binder | SPOT peptide array binding signal intensity
B1 | 23.5
B2 | 2

These binders were tested against AgBzz1-D2 in the same assay as above.
Method in brief: as §1

Binder | SPOT peptide array binding signal intensity
B1 | ≤ 0
B2 | 22.5

What follows are binders tested against AgCyk3 in the same assay as above.
Method in brief: as §1

Binder | SPOT peptide array binding signal intensity
B1 | 1
B2 | 1

Each binder was assayed against AgFus1 in the same assay as above.
Method in brief: as §1

Binder | SPOT peptide array binding signal intensity
B1 | ≤ 0
B2 | 0.5

These binders were tested against AgHof1 in the same assay as above.
Method in brief: as §1

Binder | SPOT peptide array binding signal intensity
B1 | 366
B2 | ≤ 0

The binders below were run against AgHse1 in the same assay as above.
Method in brief: as §1

Binder | SPOT peptide array binding signal intensity
B1 | 18
B2 | 27

Each binder was assayed against AgLsb1 in the same assay as above.
Method in brief: as §1

Binder | SPOT peptide array binding signal intensity
B1 | ≤ 0
B2 | 1

The binders below were run against AgLsb4 in the same assay as above.
Method in brief: as §1

Binder | SPOT peptide array binding signal intensity
B1 | ≤ 0
B2 | ≤ 0

The binders below were run against AgMyo5 in the same assay as above.
Method in brief: as §1

Binder | SPOT peptide array binding signal intensity
B1 | 561
B2 | 1760

Each binder was assayed against AgNbp2 in the same assay as above.
Method in brief: as §1

Binder | SPOT peptide array binding signal intensity
B1 | 33
B2 | ≤ 0

What follows are binders tested against AgRvs167 in the same assay as above.
Method in brief: as §1

Binder | SPOT peptide array binding signal intensity
B1 | ≤ 0
B2 | 2.33

Each binder was assayed against AgSho1 in the same assay as above.
Method in brief: as §1

Binder | SPOT peptide array binding signal intensity
B1 | 3
B2 | 2.5

Each binder was assayed against AgSla1-D1-D2 in the same assay as above.
Method in brief: as §1

Binder | SPOT peptide array binding signal intensity
B1 | 1
B2 | 2.5

These binders were tested against AgSla1-D3 in the same assay as above.
Method in brief: as §1

Binder | SPOT peptide array binding signal intensity
B1 | 1.5
B2 | ≤ 0

These binders were tested against CaAbp1-D1 in the same assay as above.
Method in brief: as §1

Binder | SPOT peptide array binding signal intensity
B1 | 29.5
B2 | ≤ 0

Each binder was assayed against CaAbp1-D2 in the same assay as above.
Method in brief: as §1

Binder | SPOT peptide array binding signal intensity
B1 | ≤ 0
B2 | 9

The binders below were run against CaBbc1 in the same assay as above.
Method in brief: as §1

Binder | SPOT peptide array binding signal intensity
B1 | ≤ 0
B2 | 1

The binders below were run against CaBem1-D1 in the same assay as above.
Method in brief: as §1

Binder | SPOT peptide array binding signal intensity
B1 | 5
B2 | ≤ 0

What follows are binders tested against CaBzz1-D1 in the same assay as above.
Method in brief: as §1

Binder | SPOT peptide array binding signal intensity
B1 | 2040
B2 | 112

The binders below were run against CaBzz1-D2 in the same assay as above.
Method in brief: as §1

Binder | SPOT peptide array binding signal intensity
B1 | 268
B2 | 15

What follows are binders tested against CaCyk3 in the same assay as above.
Method in brief: as §1

Binder | SPOT peptide array binding signal intensity
B1 | 1
B2 | 1

The binders below were run against CaFus1 in the same assay as above.
Method in brief: as §1

Binder | SPOT peptide array binding signal intensity
B1 | 23
B2 | 31.5

These binders were tested against CaHof1 in the same assay as above.
Method in brief: as §1

Binder | SPOT peptide array binding signal intensity
B1 | 0.75
B2 | ≤ 0

What follows are binders tested against CaHse1 in the same assay as above.
Method in brief: as §1

Binder | SPOT peptide array binding signal intensity
B1 | 2.25
B2 | ≤ 0

What follows are binders tested against CaLsb1 in the same assay as above.
Method in brief: as §1

Binder | SPOT peptide array binding signal intensity
B1 | 0.5
B2 | ≤ 0

These binders were tested against CaLsb4 in the same assay as above.
Method in brief: as §1

Binder | SPOT peptide array binding signal intensity
B1 | ≤ 0
B2 | 4.5

The binders below were run against CaMyo5 in the same assay as above.
Method in brief: as §1

Binder | SPOT peptide array binding signal intensity
B1 | 156
B2 | 386

Each binder was assayed against CaNbp2 in the same assay as above.
Method in brief: as §1

Binder | SPOT peptide array binding signal intensity
B1 | 67.5
B2 | 15.5
B3 | ≤ 0

Each binder was assayed against CaRvs167 in the same assay as above.
Method in brief: as §1

Binder | SPOT peptide array binding signal intensity
B1 | ≤ 0
B2 | ≤ 0
B3 | 144

These binders were tested against CaRvs167-3 in the same assay as above.
Method in brief: as §1

Binder | SPOT peptide array binding signal intensity
B1 | ≤ 0
B2 | 3
B3 | ≤ 0

What follows are binders tested against CaSho1 in the same assay as above.
Method in brief: as §1

Binder | SPOT peptide array binding signal intensity
B1 | 4
B2 | 5
B3 | 1020

Each binder was assayed against CaSla1-D1-D2 in the same assay as above.
Method in brief: as §1

Binder | SPOT peptide array binding signal intensity
B1 | ≤ 0
B2 | 8.5
B3 | ≤ 0

These binders were tested against CaSla1-D3 in the same assay as above.
Method in brief: as §1

Binder | SPOT peptide array binding signal intensity
B1 | ≤ 0
B2 | ≤ 0
B3 | ≤ 0

The binders below were run against ScAbp1 in the same assay as above.
Method in brief: as §1

Binder | SPOT peptide array binding signal intensity
B1 | 1
B2 | 9
B3 | 3.5

What follows are binders tested against ScBbc1 in the same assay as above.
Method in brief: as §1

Binder | SPOT peptide array binding signal intensity
B1 | ≤ 0
B2 | ≤ 0
B3 | 5

Each binder was assayed against ScBem1-D1 in the same assay as above.
Method in brief: as §1

Binder | SPOT peptide array binding signal intensity
B1 | ≤ 0
B2 | ≤ 0
B3 | ≤ 0

The binders below were run against ScBzz1-D1 in the same assay as above.
Method in brief: as §1

Binder | SPOT peptide array binding signal intensity
B1 | 4
B2 | 4
B3 | 6.5

These binders were tested against ScBzz1-D2 in the same assay as above.
Method in brief: as §1

Binder | SPOT peptide array binding signal intensity
B1 | 2
B2 | 20
B3 | 14

What follows are binders tested against ScCyk3 in the same assay as above.
Method in brief: as §1

Binder | SPOT peptide array binding signal intensity
B1 | ≤ 0
B2 | ≤ 0
B3 | ≤ 0

These binders were tested against ScFus1 in the same assay as above.
Method in brief: as §1

Binder | SPOT peptide array binding signal intensity
B1 | ≤ 0
B2 | ≤ 0
B3 | ≤ 0

What follows are binders tested against ScHof1 in the same assay as above.
Method in brief: as §1

Binder | SPOT peptide array binding signal intensity
B1 | 92.8
B2 | ≤ 0
B3 | 9.5

These binders were tested against ScHse1 in the same assay as above.
Method in brief: as §1

Binder | SPOT peptide array binding signal intensity
B1 | 19
B2 | 50
B3 | ≤ 0

Each binder was assayed against ScLsb1 in the same assay as above.
Method in brief: as §1

Binder | SPOT peptide array binding signal intensity
B1 | ≤ 0
B2 | 1
B3 | 20

What follows are binders tested against ScLsb2 in the same assay as above.
Method in brief: as §1

Binder | SPOT peptide array binding signal intensity
B1 | ≤ 0
B2 | ≤ 0
B3 | 2.5

The binders below were run against ScLsb3 in the same assay as above.
Method in brief: as §1

Binder | SPOT peptide array binding signal intensity
B1 | 49
B2 | 24.5
B3 | 3260

What follows are binders tested against ScLsb4 in the same assay as above.
Method in brief: as §1

Binder | SPOT peptide array binding signal intensity
B1 | ≤ 0
B2 | ≤ 0
B3 | 706

Each binder was assayed against ScMyo3 in the same assay as above.
Method in brief: as §1

Binder | SPOT peptide array binding signal intensity
B1 | 1500
B2 | 2350
B3 | 3

What follows are binders tested against ScMyo5 in the same assay as above.
Method in brief: as §1

Binder | SPOT peptide array binding signal intensity
B1 | 677
B2 | 1200
B3 | ≤ 0

The binders below were run against ScNbp2 in the same assay as above.
Method in brief: as §1

Binder | SPOT peptide array binding signal intensity
B1 | ≤ 0
B2 | 6.5
B3 | ≤ 0

What follows are binders tested against ScPex13 in the same assay as above.
Method in brief: as §1

Binder | SPOT peptide array binding signal intensity
B1 | 526
B2 | ≤ 0
B3 | 992

These binders were tested against ScRvs167 in the same assay as above.
Method in brief: as §1

Binder | SPOT peptide array binding signal intensity
B1 | ≤ 0
B2 | 2
B3 | 417

What follows are binders tested against ScSho1 in the same assay as above.
Method in brief: as §1

Binder | SPOT peptide array binding signal intensity
B1 | 28.5
B2 | ≤ 0
B3 | 3780

Each binder was assayed against ScSla1-D1-D2 in the same assay as above.
Method in brief: as §1

Binder | SPOT peptide array binding signal intensity
B1 | 3.5
B2 | ≤ 0
B3 | 17.5

These binders were tested against ScSla1-D3 in the same assay as above.
Method in brief: as §1

Binder | SPOT peptide array binding signal intensity
B1 | ≤ 0
B2 | 22.8
B3 | 1

The binders below were run against SpAbp1-D1 in the same assay as above.
Method in brief: as §1

Binder | SPOT peptide array binding signal intensity
B1 | 4
B2 | 8
B3 | ≤ 0

The binders below were run against SpBbc1 in the same assay as above.
Method in brief: as §1

Binder | SPOT peptide array binding signal intensity
B1 | 1
B2 | 5
B3 | ≤ 0

These binders were tested against SpBzz1-D1 in the same assay as above.
Method in brief: as §1

Binder | SPOT peptide array binding signal intensity
B1 | 4430
B2 | 182
B3 | 74.5

These binders were tested against SpBzz1-D2 in the same assay as above.
Method in brief: as §1

Binder | SPOT peptide array binding signal intensity
B1 | 41
B2 | 0.5
B3 | ≤ 0

Each binder was assayed against SpCyk3 in the same assay as above.
Method in brief: as §1

Binder | SPOT peptide array binding signal intensity
B1 | ≤ 0
B2 | 1
B3 | 150

The binders below were run against SpHof1 in the same assay as above.
Method in brief: as §1

Binder | SPOT peptide array binding signal intensity
B1 | ≤ 0
B2 | ≤ 0
B3 | 2260

These binders were tested against SpHof1-2 in the same assay as above.
Method in brief: as §1

Binder | SPOT peptide array binding signal intensity
B1 | 4
B2 | ≤ 0
B3 | 1610

The binders below were run against SpHof1-3 in the same assay as above.
Method in brief: as §1

Binder | SPOT peptide array binding signal intensity
B1 | ≤ 0
B2 | 0.5
B3 | 776

What follows are binders tested against SpHse1 in the same assay as above.
Method in brief: as §1

Binder | SPOT peptide array binding signal intensity
B1 | 13.5
B2 | 2.5
B3 | 1.75

Each binder was assayed against SpLsb1 in the same assay as above.
Method in brief: as §1

Binder | SPOT peptide array binding signal intensity
B1 | 0.5
B2 | 1.5
B3 | 1

These binders were tested against SpLsb4 in the same assay as above.
Method in brief: as §1

Binder | SPOT peptide array binding signal intensity
B1 | 23
B2 | ≤ 0
B3 | 2190

These binders were tested against SpMyo1 in the same assay as above.
Method in brief: as §1

Binder | SPOT peptide array binding signal intensity
B1 | 1510
B2 | 1570
B3 | 60.2

The binders below were run against SpNbp2 in the same assay as above.
Method in brief: as §1

Binder | SPOT peptide array binding signal intensity
B1 | 17
B2 | 3
B3 | ≤ 0

Each binder was assayed against SpPex13 in the same assay as above.
Method in brief: as §1

Binder | SPOT peptide array binding signal intensity
B1 | ≤ 0
B2 | ≤ 0
B3 | 1.5

These binders were tested against SpRvs167 in the same assay as above.
Method in brief: as §1

Binder | SPOT peptide array binding signal intensity
B1 | 72.5
B2 | 1.17
B3 | 777

The binders below were run against SpSla1-D1-D2 in the same assay as above.
Method in brief: as §1

Binder | SPOT peptide array binding signal intensity
B1 | ≤ 0
B2 | 2
B3 | 9

What follows are binders tested against SpSla1-D3 in the same assay as above.
Method in brief: as §1

Binder | SPOT peptide array binding signal intensity
B1 | ≤ 0
B2 | 3
B3 | ≤ 0
